# Reference: paper PMC7862700, “An all-to-all approach to the identification of sequence-specific readers for epigenetic DNA modifications on cytosine”
# Columns and labels:
# Experiment in all cases: DAPPL (digital affinity profiling via proximity ligation, sequencing); 10 mM Tris-HCl pH 7.5, 50 mM NaCl, 1 mM DTT, 4% glycerol, room temperature, 30 min; GST-TFs on glutathione beads, 16-mer random dsDNA library, 0.1% formaldehyde crosslink after washing; high values mean tight binding
# FEV = target: T1, FEV (Homo sapiens, UniProt Q99581 1-238); conditions: protein: recombinant; tags: N-terminal GST; dsDNA, one strand shown
# T1 sequence: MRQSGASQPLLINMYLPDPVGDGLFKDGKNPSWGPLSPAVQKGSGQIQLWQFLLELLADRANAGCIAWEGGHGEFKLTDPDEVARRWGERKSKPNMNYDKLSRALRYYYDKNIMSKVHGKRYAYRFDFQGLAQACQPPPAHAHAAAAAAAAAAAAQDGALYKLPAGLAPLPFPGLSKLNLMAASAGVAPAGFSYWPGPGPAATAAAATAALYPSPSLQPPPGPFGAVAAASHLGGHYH
# Procedure, shortened: (§1)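 Each value of binding signal is a hexamer's read frequency for a factor divided by the same hexamer's frequency in the tag-only sample. Barcoded, bead-captured GST fusions of human transcription factors made in yeast were pooled with that sample and incubated with 200 nmole of a random double-stranded 16-mer DNA library in Tris/NaCl/DTT/glycerol buffer at room temperature for 30 min. Washing, 0.1% formaldehyde crosslinking, proximity ligation, PCR and Illumina NextSeq500 sequencing followed.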
# ETV5 = ETV5 (Homo sapiens, UniProt P41161 1-510); conditions: protein: recombinant; tags: N-terminal GST; dsDNA, one strand shown
# Procedure, shortened: as §1
# HSF1 = HSF1 (Homo sapiens, UniProt Q00613 1-529); conditions: protein: recombinant; tags: N-terminal GST; chain copies: 3; dsDNA, one strand shown
# Procedure, shortened: as §1
# SPIC = target: T2, SPIC (Homo sapiens, UniProt Q8N5J4 1-248); conditions: protein: recombinant; tags: N-terminal GST; dsDNA, one strand shown
# T2 sequence: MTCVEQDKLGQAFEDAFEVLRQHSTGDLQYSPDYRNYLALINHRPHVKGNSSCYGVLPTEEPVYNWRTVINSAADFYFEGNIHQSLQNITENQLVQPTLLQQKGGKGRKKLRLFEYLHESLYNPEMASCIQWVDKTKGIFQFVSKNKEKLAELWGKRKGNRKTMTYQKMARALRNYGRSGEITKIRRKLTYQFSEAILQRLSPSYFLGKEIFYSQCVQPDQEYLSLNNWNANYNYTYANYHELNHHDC
# Procedure, shortened: as §1
# ELF4 = ELF4 (Homo sapiens, UniProt Q99607 1-663); conditions: protein: recombinant; tags: N-terminal GST; dsDNA, one strand shown
# Procedure, shortened: as §1
# ELK4 = target: T3, ELK4 (Homo sapiens, UniProt P28324-2 1-405); conditions: protein: recombinant; tags: N-terminal GST; dsDNA, one strand shown
# T3 sequence: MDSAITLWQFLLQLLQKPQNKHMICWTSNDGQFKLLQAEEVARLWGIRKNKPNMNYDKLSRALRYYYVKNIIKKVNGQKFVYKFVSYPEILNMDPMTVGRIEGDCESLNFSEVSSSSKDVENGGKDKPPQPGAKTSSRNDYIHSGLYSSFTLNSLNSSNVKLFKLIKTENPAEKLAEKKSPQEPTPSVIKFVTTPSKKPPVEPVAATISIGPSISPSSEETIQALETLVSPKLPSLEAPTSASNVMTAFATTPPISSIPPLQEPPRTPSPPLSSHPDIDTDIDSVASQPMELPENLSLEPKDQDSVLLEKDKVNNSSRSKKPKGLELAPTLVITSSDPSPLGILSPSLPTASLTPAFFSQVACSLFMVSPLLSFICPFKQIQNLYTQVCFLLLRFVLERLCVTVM
# Procedure, shortened: as §1
# ETV2 = target: T4, ETV2 (Homo sapiens, UniProt O00321 1-342); conditions: protein: recombinant; tags: N-terminal GST; dsDNA, one strand shown
# T4 sequence: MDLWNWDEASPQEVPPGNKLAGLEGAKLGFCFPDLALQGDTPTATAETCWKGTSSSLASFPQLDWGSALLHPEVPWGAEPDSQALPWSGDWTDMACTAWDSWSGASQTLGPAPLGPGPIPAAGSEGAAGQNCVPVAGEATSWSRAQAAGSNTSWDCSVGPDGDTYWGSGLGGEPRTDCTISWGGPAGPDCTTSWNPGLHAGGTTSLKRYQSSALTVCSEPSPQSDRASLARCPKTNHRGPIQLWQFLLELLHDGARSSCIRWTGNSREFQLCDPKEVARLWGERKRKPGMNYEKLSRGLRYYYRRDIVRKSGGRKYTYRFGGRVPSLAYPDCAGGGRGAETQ
# Procedure, shortened: as §1
# ELF3 = target: T5, ELF3 (Homo sapiens, UniProt P78545 1-371); conditions: protein: recombinant; tags: N-terminal GST; dsDNA, one strand shown
# T5 sequence: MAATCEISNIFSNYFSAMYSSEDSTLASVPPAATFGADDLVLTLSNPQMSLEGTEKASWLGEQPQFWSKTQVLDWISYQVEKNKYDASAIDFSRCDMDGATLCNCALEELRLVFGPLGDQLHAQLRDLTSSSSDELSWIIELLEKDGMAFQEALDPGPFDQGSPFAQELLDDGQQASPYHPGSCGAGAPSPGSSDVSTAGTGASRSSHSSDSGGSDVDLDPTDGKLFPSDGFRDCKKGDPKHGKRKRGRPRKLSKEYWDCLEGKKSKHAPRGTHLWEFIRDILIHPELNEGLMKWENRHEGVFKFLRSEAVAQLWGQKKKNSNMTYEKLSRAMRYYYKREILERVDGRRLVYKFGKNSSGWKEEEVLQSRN
# Procedure, shortened: as §1
# CRX = CRX (Homo sapiens, UniProt O43186 1-299); conditions: protein: recombinant; tags: N-terminal GST; dsDNA, one strand shown
# Procedure, shortened: as §1
# ETV1 = ETV1 (Homo sapiens, UniProt P50549 1-477); conditions: protein: recombinant; tags: N-terminal GST; dsDNA, one strand shown
# Procedure, shortened: as §1
# ERF = target: T6, ERF (Homo sapiens, UniProt P50548 1-548); conditions: protein: recombinant; tags: N-terminal GST; dsDNA, one strand shown
# T6 sequence: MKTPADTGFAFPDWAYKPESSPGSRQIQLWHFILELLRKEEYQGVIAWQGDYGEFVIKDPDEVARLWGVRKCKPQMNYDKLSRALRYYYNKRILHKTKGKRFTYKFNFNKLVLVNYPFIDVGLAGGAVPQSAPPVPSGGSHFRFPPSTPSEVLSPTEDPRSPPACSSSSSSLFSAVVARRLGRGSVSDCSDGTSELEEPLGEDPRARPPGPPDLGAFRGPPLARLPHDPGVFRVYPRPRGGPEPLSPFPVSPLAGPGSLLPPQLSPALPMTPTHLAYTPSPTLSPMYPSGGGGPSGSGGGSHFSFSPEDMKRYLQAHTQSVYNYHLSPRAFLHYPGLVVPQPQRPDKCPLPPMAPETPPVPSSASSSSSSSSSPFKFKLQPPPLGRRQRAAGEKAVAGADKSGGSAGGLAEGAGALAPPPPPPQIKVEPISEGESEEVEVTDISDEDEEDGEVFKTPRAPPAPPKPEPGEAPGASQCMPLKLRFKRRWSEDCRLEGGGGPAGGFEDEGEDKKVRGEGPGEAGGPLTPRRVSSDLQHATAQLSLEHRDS
# Procedure, shortened: as §1
# ETV3L = target: T7, ETV3L (Homo sapiens, UniProt Q6ZN32 1-361); conditions: protein: recombinant; tags: N-terminal GST; dsDNA, one strand shown
# T7 sequence: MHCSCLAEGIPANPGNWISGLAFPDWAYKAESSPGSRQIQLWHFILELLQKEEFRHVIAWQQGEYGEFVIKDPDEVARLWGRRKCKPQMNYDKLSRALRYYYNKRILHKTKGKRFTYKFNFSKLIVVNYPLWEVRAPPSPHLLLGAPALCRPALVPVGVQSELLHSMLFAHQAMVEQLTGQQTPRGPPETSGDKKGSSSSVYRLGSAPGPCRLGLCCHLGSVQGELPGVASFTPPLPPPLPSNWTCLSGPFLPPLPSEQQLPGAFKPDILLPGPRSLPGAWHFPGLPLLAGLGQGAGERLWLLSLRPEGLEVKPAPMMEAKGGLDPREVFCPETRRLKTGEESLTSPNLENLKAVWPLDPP
# Procedure, shortened: as §1
# ETS2 = target: T8, ETS2 (Homo sapiens, UniProt P15036 1-469); conditions: protein: recombinant; tags: N-terminal GST; dsDNA, one strand shown
# T8 sequence: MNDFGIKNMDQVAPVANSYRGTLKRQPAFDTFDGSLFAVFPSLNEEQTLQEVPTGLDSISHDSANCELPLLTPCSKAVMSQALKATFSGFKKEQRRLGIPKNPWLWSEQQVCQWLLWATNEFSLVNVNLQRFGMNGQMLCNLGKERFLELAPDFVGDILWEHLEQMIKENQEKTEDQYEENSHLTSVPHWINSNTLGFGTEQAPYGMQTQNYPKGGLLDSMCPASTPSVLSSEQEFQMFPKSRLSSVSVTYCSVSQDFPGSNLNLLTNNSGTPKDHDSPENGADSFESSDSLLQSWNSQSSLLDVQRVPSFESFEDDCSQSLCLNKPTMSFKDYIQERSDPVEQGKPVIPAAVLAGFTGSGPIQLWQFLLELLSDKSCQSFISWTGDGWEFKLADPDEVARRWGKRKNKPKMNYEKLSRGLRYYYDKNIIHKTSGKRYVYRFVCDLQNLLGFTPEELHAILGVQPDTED
# Procedure, shortened: as §1
# SPDEF = target: T9, SPDEF (Homo sapiens, UniProt O95238 1-335); conditions: protein: recombinant; tags: N-terminal GST; dsDNA, one strand shown
# T9 sequence: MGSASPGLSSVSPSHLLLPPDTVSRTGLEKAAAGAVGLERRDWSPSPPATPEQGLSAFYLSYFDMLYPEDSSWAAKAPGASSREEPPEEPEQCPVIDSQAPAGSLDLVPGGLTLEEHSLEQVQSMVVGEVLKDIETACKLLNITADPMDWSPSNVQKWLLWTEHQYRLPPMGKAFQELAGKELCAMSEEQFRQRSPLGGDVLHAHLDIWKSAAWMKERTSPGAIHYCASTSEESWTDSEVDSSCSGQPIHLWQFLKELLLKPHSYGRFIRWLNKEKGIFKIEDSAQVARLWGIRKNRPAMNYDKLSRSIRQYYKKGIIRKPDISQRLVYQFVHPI
# Procedure, shortened: as §1
# ETV7 = target: T10, ETV7 (Homo sapiens, UniProt Q9Y603 1-341); conditions: protein: recombinant; tags: N-terminal GST; dsDNA, one strand shown
# T10 sequence: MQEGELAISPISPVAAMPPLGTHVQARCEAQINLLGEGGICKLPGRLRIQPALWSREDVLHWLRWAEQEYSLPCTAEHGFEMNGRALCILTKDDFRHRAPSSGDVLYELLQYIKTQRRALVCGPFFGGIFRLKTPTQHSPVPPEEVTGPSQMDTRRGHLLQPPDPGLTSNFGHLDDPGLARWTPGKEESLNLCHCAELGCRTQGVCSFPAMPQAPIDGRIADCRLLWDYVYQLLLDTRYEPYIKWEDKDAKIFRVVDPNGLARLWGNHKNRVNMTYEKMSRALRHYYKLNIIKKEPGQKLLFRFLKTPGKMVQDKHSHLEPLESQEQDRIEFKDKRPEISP
# Procedure, shortened: as §1
# ELF5 = target: T11, ELF5 (Homo sapiens, UniProt Q9UKW6-2 1-255); conditions: protein: recombinant; tags: N-terminal GST; dsDNA, one strand shown
# T11 sequence: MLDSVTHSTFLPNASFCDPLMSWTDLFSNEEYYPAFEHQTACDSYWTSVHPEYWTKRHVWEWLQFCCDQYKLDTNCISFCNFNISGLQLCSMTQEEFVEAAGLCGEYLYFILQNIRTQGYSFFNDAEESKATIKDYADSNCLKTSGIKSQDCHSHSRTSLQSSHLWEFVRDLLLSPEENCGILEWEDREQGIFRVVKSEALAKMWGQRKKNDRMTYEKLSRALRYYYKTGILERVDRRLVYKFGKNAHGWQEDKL
# Procedure, shortened: as §1
# ETV3 = target: T12, ETV3 (Homo sapiens, UniProt P41162-2 1-143); conditions: protein: recombinant; tags: N-terminal GST; dsDNA, one strand shown
# T12 sequence: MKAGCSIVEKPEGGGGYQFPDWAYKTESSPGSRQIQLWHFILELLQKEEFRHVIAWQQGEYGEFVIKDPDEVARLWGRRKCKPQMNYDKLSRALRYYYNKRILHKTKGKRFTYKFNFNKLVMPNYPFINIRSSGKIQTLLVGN
# Procedure, shortened: as §1
# ETV6 = ETV6 (Homo sapiens, UniProt P41212 1-452); conditions: protein: recombinant; tags: N-terminal GST; dsDNA, one strand shown
# Procedure, shortened: as §1
# Chain of CRX (O43186 whole entry): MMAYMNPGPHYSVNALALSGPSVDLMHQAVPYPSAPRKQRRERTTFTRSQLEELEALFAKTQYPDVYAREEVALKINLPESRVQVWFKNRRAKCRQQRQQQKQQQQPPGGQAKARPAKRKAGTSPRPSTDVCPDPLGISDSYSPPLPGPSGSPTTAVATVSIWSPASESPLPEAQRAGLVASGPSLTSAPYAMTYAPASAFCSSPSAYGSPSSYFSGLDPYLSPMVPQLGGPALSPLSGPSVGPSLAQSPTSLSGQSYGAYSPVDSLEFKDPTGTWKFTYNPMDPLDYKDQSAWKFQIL
# Chain of ETV5 (P41161 whole entry): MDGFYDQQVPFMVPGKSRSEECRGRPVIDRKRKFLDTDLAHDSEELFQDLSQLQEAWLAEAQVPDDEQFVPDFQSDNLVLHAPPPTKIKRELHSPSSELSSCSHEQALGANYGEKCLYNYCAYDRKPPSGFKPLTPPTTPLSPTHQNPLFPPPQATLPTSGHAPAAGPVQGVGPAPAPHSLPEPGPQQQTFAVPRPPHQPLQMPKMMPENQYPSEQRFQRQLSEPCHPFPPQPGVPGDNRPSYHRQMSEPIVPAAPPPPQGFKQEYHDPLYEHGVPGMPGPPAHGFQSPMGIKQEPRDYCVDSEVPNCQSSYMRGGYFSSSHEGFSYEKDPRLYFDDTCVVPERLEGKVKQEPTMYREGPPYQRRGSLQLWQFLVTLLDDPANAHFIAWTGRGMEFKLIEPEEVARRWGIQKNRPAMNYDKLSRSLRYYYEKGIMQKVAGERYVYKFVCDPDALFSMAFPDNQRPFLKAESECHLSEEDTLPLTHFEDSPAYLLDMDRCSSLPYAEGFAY
# Chain of ELF4 (Q99607 whole entry): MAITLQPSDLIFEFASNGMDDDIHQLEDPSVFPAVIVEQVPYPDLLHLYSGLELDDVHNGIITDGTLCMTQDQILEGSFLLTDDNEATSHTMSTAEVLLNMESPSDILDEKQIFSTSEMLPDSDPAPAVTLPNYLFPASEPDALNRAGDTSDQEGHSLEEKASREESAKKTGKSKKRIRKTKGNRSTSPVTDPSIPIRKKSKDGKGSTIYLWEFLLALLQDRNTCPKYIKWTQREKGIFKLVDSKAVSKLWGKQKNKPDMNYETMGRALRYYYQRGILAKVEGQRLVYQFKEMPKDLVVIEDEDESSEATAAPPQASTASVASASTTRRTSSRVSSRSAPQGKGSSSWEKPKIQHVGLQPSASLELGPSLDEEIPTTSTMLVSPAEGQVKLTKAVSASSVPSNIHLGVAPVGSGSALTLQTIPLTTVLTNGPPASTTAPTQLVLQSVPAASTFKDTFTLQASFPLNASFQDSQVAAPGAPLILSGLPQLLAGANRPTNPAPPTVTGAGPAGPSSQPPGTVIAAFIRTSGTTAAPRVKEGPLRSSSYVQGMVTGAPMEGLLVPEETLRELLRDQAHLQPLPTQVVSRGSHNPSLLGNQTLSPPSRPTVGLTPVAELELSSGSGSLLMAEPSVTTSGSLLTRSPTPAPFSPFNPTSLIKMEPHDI
# Chain of ETV6 (P41212 whole entry): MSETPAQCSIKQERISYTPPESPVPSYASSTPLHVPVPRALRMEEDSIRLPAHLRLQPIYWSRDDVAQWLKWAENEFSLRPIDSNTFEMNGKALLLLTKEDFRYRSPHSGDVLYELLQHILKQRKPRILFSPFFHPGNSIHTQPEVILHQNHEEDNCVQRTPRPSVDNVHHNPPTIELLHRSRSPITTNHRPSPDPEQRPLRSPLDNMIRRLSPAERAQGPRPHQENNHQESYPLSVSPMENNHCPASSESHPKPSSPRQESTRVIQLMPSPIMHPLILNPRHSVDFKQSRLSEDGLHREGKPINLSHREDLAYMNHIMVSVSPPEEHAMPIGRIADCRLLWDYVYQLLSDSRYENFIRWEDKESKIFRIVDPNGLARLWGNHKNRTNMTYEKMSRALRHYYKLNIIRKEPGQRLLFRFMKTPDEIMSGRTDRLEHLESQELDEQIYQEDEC
# Chain of HSF1 (Q00613 whole entry): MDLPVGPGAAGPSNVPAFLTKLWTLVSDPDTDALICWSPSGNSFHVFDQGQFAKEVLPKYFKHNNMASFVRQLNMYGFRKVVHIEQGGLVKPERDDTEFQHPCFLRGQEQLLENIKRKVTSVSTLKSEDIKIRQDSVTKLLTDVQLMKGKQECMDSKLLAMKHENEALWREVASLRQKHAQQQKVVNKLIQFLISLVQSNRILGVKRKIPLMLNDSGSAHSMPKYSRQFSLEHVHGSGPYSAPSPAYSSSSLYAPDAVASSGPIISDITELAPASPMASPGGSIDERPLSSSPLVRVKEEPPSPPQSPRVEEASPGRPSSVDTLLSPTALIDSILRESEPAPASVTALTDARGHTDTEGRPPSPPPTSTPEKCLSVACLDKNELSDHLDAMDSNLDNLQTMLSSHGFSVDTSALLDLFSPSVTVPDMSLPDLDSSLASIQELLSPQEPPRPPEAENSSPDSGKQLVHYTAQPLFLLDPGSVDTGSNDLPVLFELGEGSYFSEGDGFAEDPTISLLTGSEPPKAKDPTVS
# Chain of ETV1 (P50549 whole entry): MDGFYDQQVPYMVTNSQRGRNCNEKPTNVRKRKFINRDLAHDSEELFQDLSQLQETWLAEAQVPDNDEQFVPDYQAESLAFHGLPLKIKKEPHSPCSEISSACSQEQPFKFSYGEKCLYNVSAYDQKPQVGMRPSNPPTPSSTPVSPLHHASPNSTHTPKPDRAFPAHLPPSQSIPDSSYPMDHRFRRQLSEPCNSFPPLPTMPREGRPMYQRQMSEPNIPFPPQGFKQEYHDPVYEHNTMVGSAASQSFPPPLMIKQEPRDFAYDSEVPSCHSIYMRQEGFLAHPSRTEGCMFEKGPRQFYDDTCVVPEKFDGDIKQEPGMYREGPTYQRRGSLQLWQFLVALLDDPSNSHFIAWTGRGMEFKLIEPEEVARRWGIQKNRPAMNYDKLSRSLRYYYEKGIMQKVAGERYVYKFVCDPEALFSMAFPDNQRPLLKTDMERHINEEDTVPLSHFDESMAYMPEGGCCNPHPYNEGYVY
sequence,measurement,setting,value
ACTACT,binding signal,FEV,"1.3 fold enrichment (6-mer frequency, TF over GST control)"
same,binding signal,ETV5,"1.19 fold enrichment (6-mer frequency, TF over GST control)"
same,binding signal,HSF1,"1.12 fold enrichment (6-mer frequency, TF over GST control)"
same,binding signal,SPIC,"1.26 fold enrichment (6-mer frequency, TF over GST control)"
same,binding signal,ELF4,"1.22 fold enrichment (6-mer frequency, TF over GST control)"
same,binding signal,ELK4,"1.36 fold enrichment (6-mer frequency, TF over GST control)"
same,binding signal,ETV2,"1.44 fold enrichment (6-mer frequency, TF over GST control)"
same,binding signal,ELF3,"1.24 fold enrichment (6-mer frequency, TF over GST control)"
same,binding signal,CRX,"1.11 fold enrichment (6-mer frequency, TF over GST control)"
same,binding signal,ETV1,"1.14 fold enrichment (6-mer frequency, TF over GST control)"
same,binding signal,ERF,"1.33 fold enrichment (6-mer frequency, TF over GST control)"
same,binding signal,ETV3L,"1.37 fold enrichment (6-mer frequency, TF over GST control)"
same,binding signal,ETS2,"1.25 fold enrichment (6-mer frequency, TF over GST control)"
same,binding signal,SPDEF,"1.15 fold enrichment (6-mer frequency, TF over GST control)"
same,binding signal,ETV7,"1.35 fold enrichment (6-mer frequency, TF over GST control)"
same,binding signal,ELF5,"1.34 fold enrichment (6-mer frequency, TF over GST control)"
same,binding signal,ETV3,"1.13 fold enrichment (6-mer frequency, TF over GST control)"
same,binding signal,ETV6,"1.27 fold enrichment (6-mer frequency, TF over GST control)"
